An excerpt weighted towards active compounds, which were near 7.5% of everything screened.
FLuc modulator: inhibits or activates purified firefly luciferase, miR-21 counter-screen. purified FLuc, Km substrates, luminescence inhibition. Potency, µM (titrated, usually from 57.5 µM), for the others: at the highest dose activity change, negative = inhibition, most hits filed as inhibitors. hit rate 6.9% among 360,000. AID 588342;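 note: plate controls were vehicle for no effect and reference inhibitor for full effect; nearly all actives have a fitted effect of over 55% in size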
Target sequence (P08659 whole entry, looked up): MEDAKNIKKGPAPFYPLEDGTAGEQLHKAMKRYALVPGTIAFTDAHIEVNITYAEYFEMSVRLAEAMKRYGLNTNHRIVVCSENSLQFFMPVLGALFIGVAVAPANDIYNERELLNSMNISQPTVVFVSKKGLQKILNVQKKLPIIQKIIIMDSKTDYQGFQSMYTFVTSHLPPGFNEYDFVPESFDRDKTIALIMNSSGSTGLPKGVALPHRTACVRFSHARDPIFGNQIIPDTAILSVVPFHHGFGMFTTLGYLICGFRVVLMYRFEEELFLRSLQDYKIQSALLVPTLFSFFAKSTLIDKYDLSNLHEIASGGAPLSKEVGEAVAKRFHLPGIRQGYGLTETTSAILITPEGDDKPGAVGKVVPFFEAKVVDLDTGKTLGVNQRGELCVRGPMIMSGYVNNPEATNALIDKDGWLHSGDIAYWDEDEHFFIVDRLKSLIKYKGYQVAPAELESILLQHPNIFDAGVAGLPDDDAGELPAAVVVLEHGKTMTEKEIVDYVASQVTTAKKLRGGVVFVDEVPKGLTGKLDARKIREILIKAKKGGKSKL
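Purified P. pyralis luciferase (10nM final) with 10uM D-luciferin and 10uM ATP (Km levels) in 50mM Tris acetate pH 7.5, 10mM Mg acetate, 0.01% Tween-20, 0.05% BSA; qHTS 6-point titration, ~60 µM downward; luminescence read.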
ELG1 genotoxic: genotoxicity induction in ELG1-luciferase HEK293T cells. HEK293T ELG1-luciferase reporter, luminescence, 16 h. Potency, µM (doses to about 46 µM), for inactives: at the top dose activity change, positive = activation, hits mostly activators. hit rate 1.3% among 330,000. AID 504466; note: % of control where 0% means no effect; nearly all actives have a fitted effect of over 60% in size
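After overnight (16 hr) compound treatment at 37 °C, ELG1-luciferase HEK293T cells were lysed with ONE-Glo; luminescence quantified 30 min later at room temperature.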
Rab9 promoter act: Rab9 promoter activation; Huh7 Rab9 promoter-luciferase reporter, luminescence, 24 h; Potency, µM (top dose mostly 9.22 µM), for the others: at the highest dose activation, negative = inhibition, usual class: activators; hit rate 2.8% among 320,000; AID 485297; note: % of control where 0% means no effect; nearly all actives have a fitted effect of over 60% in size
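Luciferase signal after 10 min detection reagent at ambient indicates Rab9 promoter upregulation; stably transfected Huh7 cells were treated 24 h with compound in DMSO at 37 °C, 5% CO2.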
Luc counter: counter-screen: inhibitors of Kinase-Glo firefly luciferase | Q27757 | Kinase-Glo luciferase, ATP luminescence, 8 min | Potency, µM (titrated, usually from 38.3 µM), without a hit: at the top dose activity change, negative = inhibition, usual class: inhibitors | hit rate 0.28% among 200,000 | AID 1379; note: % is set by controls: 0 for no effect and ±100 for the full control effect; nearly all actives have a fitted effect of over 60% in size
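Kinase-Glo luciferase light output from ATP and luciferin was measured with 10 uM ATP, within the enzyme's linear range. Buffer: 50 mM imidazole pH 7.2, 50 mM KCl, 7 mM MgCl2, 0.01% Tween 20, 0.05% BSA; luminescence read after 8 min at ambient temperature.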
SMN2 splice enh: increases expression of the SMN2 splice variant | Potency, µM (top dose mostly 46.1 µM), for the others: at the highest dose activity change, positive = activation, most hits filed as activators | hit rate 2.8% among 210,000 | HEK293 SMN2-luciferase splicing reporter, luminescence, 30-36 h | AID 1458; note: % of control where 0% means no effect; nearly all actives have a fitted effect of over 55% in size
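HEK293 cells carry an SMN2 minigene-luciferase reporter in which exon 7 inclusion puts luciferase in frame. Cells were seeded at 2000 cells/well, attached for 10-12 hours, then exposed to compounds for 30-36 hours at 37C before ONE-Glo luminescence.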
NPC1 promoter act: activates the NPC1 promoter. hit rate 2.4% among 320,000. Potency, µM (titrated, usually from 9.22 µM), without a hit: top-dose activation, most hits filed as activators. Huh7 NPC1 promoter luciferase reporter, 24 h. AID 485313; note: % of control where 0% means no effect; nearly all actives have a fitted effect of over 60% in size
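Luminescence from an NPC1 promoter-driven luciferase reporter in stably transfected Huh7 cells was measured after 24 h compound treatment at 37 °C, followed by 10 min ambient incubation with luciferase detection reagent.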
Active calls of the source: *; ? = inconclusive; · = no result shown; [ ] = remark or other dose. Calls come from the whole dose curve; as a rule, active = well fitted curve in the direction sought with a large enough effect; inconclusive = small, poorly fitted or top-dose-only effect, or another doubt; inactive = no such curve, though single readings can be large; an effect the other way counts as inactive or inconclusive. Potency is the fitted concentration of half-maximal effect.

SMILES | FLuc modulator | ELG1 genotoxic | Rab9 promoter act | Luc counter | SMN2 splice enh | NPC1 promoter act
COc1cc(/C=C2/SC(=S)N(Cc3ccccc3)C2=O)ccc1O | 27µM* | ? | -2% | · | · | 3%
O=C(Nc1ccc(N2CCOCC2)cc1)c1cnccn1 | 1.9µM* | ? | 0.32µM* | · | · | ?
Cc1ccccc1/C(N)=N/OC(=O)c1cccs1 | 6.7µM* | ? | 18% | ? | -3%[1.84 µM] | -1%
Cc1cc(C(=O)CSc2nnnn2-c2ccc(Cl)cc2)c(C)n1CC1CCCO1 (stereo unspecified) | 6% | 13% | -2% | 2% | -8% | -3%
COc1cccc(OCCCCSc2ncccn2)c1 | ? | ? | 16% | 0% | 18% | 13%
CCOc1cccc(C(=O)Nc2cccc(C(C)=O)c2)c1 | ? | 0% | 22% | -1% | ? | 6%
O=C(c1ccc2c(c1)N(Cc1ccc(Cl)cc1)C(=O)c1ccccc1S2(=O)=O)N1CCCC1 | -5% | · | · | · | -9% | ·
Nc1c(C(=O)NC2CCCC2)c2nc3ccccc3nc2n1N | 17µM* | 2% | 6% | · | · | 13%
CCOc1ccc(C(=O)c2cccs2)cc1 | 17µM* | ? | ? | -4% | 12% | ?
Cc1ccc(C(=O)Nc2ccc(O)c(C(=O)O)c2)o1 | ? | -4% | -6% | -5% | 14% | -3%
CCOc1ccc(S(=O)(=O)Nc2cc(Cl)ccc2OC)c2cccnc12 | -19% | · | · | · | 3% | ·
Cc1cc(C(=O)COC(=O)CNC(=O)c2ccccc2)c(C)n1CC1CCCO1 (stereo unspecified) | 19µM* | 8% | -12% | -2% | -6% | -4%
O=C(Oc1ccc(-c2ccccc2)cc1)N1CCOCC1 | 21µM* | ? | 2µM* | 1% | ? | 2.8µM*
CCc1ccc(CN(C(=O)c2cc3ccccc3oc2=O)C2CCS(=O)(=O)C2)cc1 (stereo unspecified) | 19µM* | ? | 4µM* | -12% | 18µM* | 2.8µM*
CC1CCC(=C(C#N)C(=O)Nc2cccc(Cl)c2)CC1 (stereo unspecified) | 24µM* | -1% | -6% | -5% | -11% | -1%
Cn1cc([N+](=O)[O-])c(C(=O)Nc2ccc3nc(-c4ccccc4)[nH]c3c2)n1 | 4.8µM* | ? | ? | -3% | 16µM* | 3.2µM*
COc1ccc(-c2nc(Cc3ccc(Cl)cc3)no2)cc1OC | -2% | 7% | 1% | 0% | -14% | 9%
Cc1c(Cc2ccccc2)c(=O)oc2c(C)c(OCC(=O)N3CCC(C(=O)O)CC3)ccc12 | 17µM* | 2% | 5% | · | · | 0%
COc1ccc(/C=C/c2nc3ccccc3n2C)cc1 | 0.13µM* | ? | ? | 2.8µM* | 0.32µM* | ?
CCCc1ccc(C(=O)NNc2ccccc2F)cc1 | 17µM* | ? | ? | · | · | ?
CSc1ncc2c(n1)-c1ccccc1N(Cc1ccccc1C)S2(=O)=O | 2% | · | · | · | · | ·
Cc1ccc(NC(=O)CSc2nc(-c3cccs3)nc3cc(=O)[nH]n23)cc1 | -11% | · | · | · | · | ·
COc1ccccc1-c1noc(-c2ccccc2C(=O)Nc2ccccc2)n1 | 11µM* | 4% | 26% | 8% | -3% | 11%
COc1cccc(C(=O)NCC(=O)N/N=C/c2cccnc2)c1 | 3% | 2% | 0% | · | · | -2%
O=C(Nc1nnc(N2CCCCCC2)s1)Nc1cc(F)ccc1F | -7% | · | · | · | · | ·
Cc1ccc(N2NC(=O)/C(=C\c3cc4c(cc3[N+](=O)[O-])OCO4)C2=O)cc1C | ? | ? | -7% | -1% | -23% | -1%
COc1ccc(/C=N/NC(=O)CNC(=O)c2cccs2)cc1 | 15µM* | 14% | 18% | 1% | 11% | -5%
COc1cccc(C(=O)Nc2cccc(C(C)=O)c2)c1 | 21µM* | ? | ? | ? | · | ?
CCOc1ccc2nc(SCc3ccc(OC)cc3)sc2c1 | 13µM* | 1% | 8% | 3% | -21% | 6%
CCCCCC#CC[C@@H](O)/C=C/C=C/C=C\[C@@H](O)CCCC(=O)O | · | · | · | -4% | 12% | ·

High-throughput results as filed in PubChem.
